In PubChem BioAssay (NCI):
Several values for one entry are separate records, joined by “and”; a condition that tells them apart may be missing. Equal entries are not always repeated. Compounds without any hit were thinned out: in the full panel of roughly 83,000, 20% have a hit.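 The test compound was applied at a single concentration to cells in 96-well plates for 48 hours, and percent growth was recorded.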 Activity calls are given as the source filed them. The calls were made as follows: active = growth percent below 10; inactive = the rest.

System: IGROV1 ovarian
Test: NCI-60 one-dose screen, 48 h (100 = growth as untreated, 0 = no growth, -100 = all killed)
Conditions: 10 µM unless noted

Compound	growth
CCOC(=O)/C=C/c1ccc([N+](=O)[O-])o1	77.5% (inactive)
Cc1cc(C(C)(CC(C)C)c2ccc(O)c(C)c2)ccc1O	103% (inactive)
Nc1nc(N)c2c(ccc3c2ccn3Cc2cccc([N+](=O)[O-])c2)n1	-90% (active)
O[C@H]1[C@H]2c3cc4c(cc3CN3CCC(=C[C@@H]1O)[C@H]23)OCO4	40.8% (inactive)
CN1c2ccccc2C(C)(C)C12C=Cc1cc(O)ccc1O2 (centres undefined)	-7.4% (active)
CN(Cc1cnc2nc(N)nc(N)c2n1)c1ccc(C(=O)NC(CCC(=O)O)C(=O)O)cc1 (centres undefined)	31.2% (inactive)
CCOc1ccc(-c2nc3ccc(-c4nc5ccc(N6CCN(C)CC6)cc5[nH]4)cc3[nH]2)cc1	-82.9% (active)
CNc1ccc(N)cc1	101% (inactive)
CC1OC(OC2C(OC3CCC4(C)C(CCC5(C)C4CC=C4C6CC(C)(C)CCC6(CO)C(O)CC45C)C3(C)C)OC(C(=O)O)C(OC3OC(COC4OC(CO)C(O)C(O)C4O)C(O)C(O)C3O)C2O)C(O)C(O)C1O (centres undefined)	-81.6% (active)
CCCCCCC(C)c1ccccc1O (centres undefined) (tested in a mixture with another compound)	111% (inactive)
CC1(C)CC([P+](c2ccccc2)(c2ccccc2)c2ccccc2)=NN1	-22.8% (active)
CN(C)c1ccc(N=Nc2cccc3ccccc23)cc1	67.2% (inactive)
O=C1c2ccccc2C(=O)c2sc(Nc3ccc(Cl)cc3)nc21	34.8% (inactive)
Oc1c(Br)cc(Cl)cc1C(c1cc(Cl)cc(Br)c1O)C(Cl)(Cl)Cl	24.8% (inactive)
CC1SC(=S)N(c2ccc(Cl)cc2)C1=O (centres undefined)	128% (inactive) and 92.5% (inactive)
N#CSCc1ccc(Cl)c(CSC#N)c1	59.4% (inactive)
O=C(O)C1C2CC3C(OC(=O)C31)C2Br (centres undefined)	103% (inactive) and 114% (inactive)
Nc1ccc(SSc2ccc(N)cc2)cc1	108% (inactive)
CCCCCCCCCCCCCCCCN(CC)CC	-90.5% (active)
CCC1OC(OC)C=CC1=O (centres undefined)	137% (inactive)

System: OVCAR-3 ovarian
Test: as above
Conditions: 10 µM unless noted

Compound	growth
CN(C)CCOc1ccc2c(c1)C(=O)/C(=C\c1ncc([N+](=O)[O-])n1C)C2	-59% (active)
CC(=O)C(=Cc1ccc(C=C(C(C)=O)C(C)=O)cc1)C(C)=O	-16.2% (active)
N#CSCc1ccc(CSC#N)c(Cl)c1	77.9% (inactive)
Nc1nc(N)c2nc(CNc3ccc(C(=O)NC(CCC(=O)O)C(=O)O)cc3)cnc2n1 (centres undefined)	37.6% (inactive) and 39.8% (inactive)
CCOC(=O)/C=C/c1ccc([N+](=O)[O-])o1	17.1% (inactive)
Cc1cc(C(C)(CC(C)C)c2ccc(O)c(C)c2)ccc1O	106% (inactive)
Nc1nc(N)c2c(ccc3c2ccn3Cc2cccc([N+](=O)[O-])c2)n1	-93.9% (active)
O[C@H]1[C@H]2c3cc4c(cc3CN3CCC(=C[C@@H]1O)[C@H]23)OCO4	34.5% (inactive)
CN1c2ccccc2C(C)(C)C12C=Cc1cc(O)ccc1O2 (centres undefined)	4.21% (active)
CN(Cc1cnc2nc(N)nc(N)c2n1)c1ccc(C(=O)NC(CCC(=O)O)C(=O)O)cc1 (centres undefined)	37.8% (inactive)
CCOc1ccc(-c2nc3ccc(-c4nc5ccc(N6CCN(C)CC6)cc5[nH]4)cc3[nH]2)cc1	-100% (active)
CNc1ccc(N)cc1	112% (inactive)
CC(=O)Nc1cccc2cc(O)ccc12	111% (inactive) and 105% (inactive) and 108% (inactive)
CC1OC(OC2C(OC3CCC4(C)C(CCC5(C)C4CC=C4C6CC(C)(C)CCC6(CO)C(O)CC45C)C3(C)C)OC(C(=O)O)C(OC3OC(COC4OC(CO)C(O)C(O)C4O)C(O)C(O)C3O)C2O)C(O)C(O)C1O (centres undefined)	-50.7% (active)
CCCCCCC(C)c1ccccc1O (centres undefined) (tested in a mixture with another compound)	111% (inactive)
CC1(C)CC([P+](c2ccccc2)(c2ccccc2)c2ccccc2)=NN1	23.7% (inactive)
CN(C)c1ccc(N=Nc2cccc3ccccc23)cc1	84.3% (inactive)
CN(C)c1ccc(C(=C2C=CC(=[N+](C)C)C=C2)c2ccc(N(C)C)cc2)cc1 (tested in a mixture with another compound)	-93.5% (active)
CC1OC2CC(=O)OC2C2=C1C(=O)c1c(O)cccc1C2=O (centres undefined)	-97.9% (active)
